# Bioassay records deposited in PubChem BioAssay by National Center for Advancing Translational Sciences (NCATS).
# Hits are enriched below; roughly 10% of the tested compounds scored in any of these assays.
# VP16 counter: Gal4-VP16 reporter inhibition counter-screen. Drosophila S2 Gal4-VP16 UAS-luciferase, luminescence, 20 h. AID 2546. Potency, µM (series often up to 53.6 µM), without a hit: top-dose activity, negative = inhibition, usual class: inhibitors. 310,000 compounds, 3.5% hits;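 note: Gal4-VP16 expression switched on by copper sulfate through the metallothionein promoter; % is set by controls: 0 for no effect and ±100 for the full control effect; nearly all actives have a fitted effect of over 50% in size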
# KB-V1 MDR tox: kills drug-selected multidrug resistant KB-V1 cells | KB-V1 MDR cells viability, CellTiter-Glo, 72 h | Potency, µM (highest dose often 46.1 µM), usual class: cytotoxic | 400,000 compounds, 3.4% hits | AID 1347076; note: % is set by controls: 0 for no effect and ±100 for the full control effect; nearly all actives have a fitted effect of over 60% in size
#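 Cells of the MDR subline KB-V1 are plated, dosed with compound at multiple concentrations, and incubated 72 h at 37 degrees C; CellTiter-Glo is then added and luminescence read after 10 min.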
# MCF10A rereplic: induces DNA re-replication in MCF 10a normal breast cells; MCF 10A DNA re-replication, Hoechst nuclear intensity, 48 h; Potency, µM (titrated, usually from 46.1 µM), inactives show top-dose activity, positive = re-replication, most hits filed as activators; 350,000 compounds, 2.9% hits; AID 624296; note: % of control where 0% means no effect; nearly all actives have a fitted effect of over 50% in size
# RORg inh: blocks mouse ROR gamma transcriptional activity. P51450. Drosophila S2 Gal4-RORgamma UAS-luciferase reporter, 20 h. Potency, µM (top dose mostly 53.6 µM), for the others: at the highest dose activity change, negative = inhibition, hits mostly inhibitors. 310,000 compounds, 5.4% hits. AID 2551; note: % is set by controls: 0 for no effect and ±100 for the full control effect; nearly all actives have a fitted effect of over 60% in size
# Target sequence (P51450 whole entry, looked up, the tested form may be a part): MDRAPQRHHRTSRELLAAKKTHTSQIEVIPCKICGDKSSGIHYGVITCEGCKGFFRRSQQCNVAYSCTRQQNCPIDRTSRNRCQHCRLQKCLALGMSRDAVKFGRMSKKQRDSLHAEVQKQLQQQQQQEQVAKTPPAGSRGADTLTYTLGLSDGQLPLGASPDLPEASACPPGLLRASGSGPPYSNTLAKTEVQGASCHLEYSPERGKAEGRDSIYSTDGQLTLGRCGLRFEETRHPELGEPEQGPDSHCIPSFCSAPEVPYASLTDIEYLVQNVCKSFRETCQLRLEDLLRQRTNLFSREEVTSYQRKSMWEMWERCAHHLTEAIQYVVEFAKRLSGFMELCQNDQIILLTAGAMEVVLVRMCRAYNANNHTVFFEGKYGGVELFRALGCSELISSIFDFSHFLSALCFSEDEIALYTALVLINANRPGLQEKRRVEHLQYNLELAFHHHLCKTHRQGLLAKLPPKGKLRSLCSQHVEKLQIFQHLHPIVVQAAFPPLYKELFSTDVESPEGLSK
#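 Luciferase reporter read in Schneider cells carrying Gal4-RORγ (mouse) and UAS-Photinus luciferase; cells given compound 1 h before 700 uM copper sulfate induction, then incubated 20 h at ambient temperature.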
# KB-3-1 tox: KB-3-1 parental cell cytotoxicity; KB-3-1 viability, CellTiter-Glo ATP luminescence, 72 h; Potency, µM (titrated, usually from 46.1 µM), hits mostly cytotoxic; 400,000 compounds, 1.4% hits; note: % is set by controls: 0 for no effect and ±100 for the full control effect; nearly all actives have a fitted effect of over 60% in size
#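 KB-3-1 parental drug-naive adenocarcinoma cells in DMEM/10% FBS, incubated 72 h at 37 C with pin-transferred compounds across a concentration series. Viability by CellTiter-Glo luminescence; concentration-response curves fitted after normalization.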
# SW480 rerep: DNA re-replication induction in SW480 cells | SW480 DNA re-replication, Hoechst DNA content imaging, 48 h | 340,000 compounds, 1.8% hits | Potency, µM (series often up to 46.1 µM), without a hit: top-dose re-replication activation, actives largely listed as activators | AID 624297; note: % of control where 0% means no effect; nearly all actives have a fitted effect of over 55% in size
#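 Quantitative HTS format with DMSO vehicle controls; 48 hr drug incubation at 37 C, then 40 min Hoechst staining and scanning imager measurement at 405 nm excitation.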
# An asterisk follows results filed as active; i = inactive; ? = inconclusive; . = not tested or not shown; [ ] = another dose, or the depositor's remark. Calls come from the whole dose curve; as a rule, active = well fitted curve in the direction sought with a large enough effect; inconclusive = small, poorly fitted or top-dose-only effect, or another doubt; inactive = no such curve, though single readings can be large; an effect the other way counts as inactive or inconclusive. Potency is the fitted concentration of half-maximal effect.
SMILES,VP16 counter,KB-V1 MDR tox,MCF10A rereplic,RORg inh,KB-3-1 tox,SW480 rerep
Cc1cccn2cc(-c3ccc(S(=O)(=O)N4CCOCC4)cc3)nc12,-1.3%,2.31µM*,1.2%,-22.6%,i,-4.3%
COc1cccc(-c2ccc3c(N)c(C(=O)NCc4ccc(Cl)cc4)sc3n2)c1,.,i,.,.,i,.
CCOC(=O)C1=C(CSCc2ccccc2)NC(=O)NC1c1cc(C)ccc1C (stereo not given),1.8%,9.2µM*,?,10.0%,i,?
COCCNC(=O)CSc1cc(-c2ccccc2)c2ccc(OC)cc2n1,6.9%,?,?,-34.8%,?,0.9%
COc1ccc(CCNC(=O)CCCn2c(=O)c3ccccc3n(Cc3c(C)cc(C)cc3C)c2=O)cc1OC,.,?,.,.,i,.
Cc1nn(Cc2ccc(Cl)cc2)c(C)c1NC(=O)c1cc(-c2ccco2)on1,-1.3%,i,23.1µM*,40.4%,i,3.6%
Cc1cc(C)c(S(C)(=O)=O)c(Oc2cccc(Cl)c2)n1,2.1%,i,0.4%,-2.7%,i,-5.3%
Cc1cccc(C)c1NC(=O)c1nc(S(=O)(=O)Cc2ccccc2)ncc1Cl,5.01µM*,?,?,10µM*,?,?
O=C(NNC1CC(=O)N(c2ccccc2)C1=O)c1ccccc1Cl (stereo not given),3.9%,i,-0.4%,5.7%,i,-10.2%
O=C(NCCN1CCCC1)c1ccc2c(c1)N(Cc1cccc(Cl)c1)C(=O)c1ccccc1S2(=O)=O,-10.3%,i,-20.0%,0.1%,i,-13.0%
COC(=O)[C@@]1(Cc2ccc(F)cc2)[C@H]2c3cc(C(=O)N(C)C)n(CCc4ccc(O)c(O)c4)c3C[C@H]2CN1C(=O)c1ccccc1,-0.6%,.,.,38.5%,.,.
N#CC1(c2ccccc2)CCCN1C(=O)c1ccc(Br)cc1 (stereo not given),1.7%,i,0.6%,12.7%,i,-3.7%
Cc1ccc2oc(=O)c3cc(C(=O)Nc4ccccc4C(N)=O)sc3c2c1,.,i,.,.,i,.
COc1ccc(NC(=S)Nc2cc(C)ccn2)c(OC)c1,3.16µM*,i,1.9%,6.31µM*,i,?
CCOc1ccc(N(C)C(=O)CS(=O)(=O)c2cccc3nsnc23)cc1,.,i,.,.,i,.
Clc1ccc2nc(-c3ccccc3)cn2c1,?,i,6.9%,11.2µM*,i,-3.2%
Cn1c(N2CCN(C(c3ccccc3)c3ccccc3)CC2)nc2c1c(=O)[nH]c(=O)n2C,17.9%,20.6µM*,7.2%,?,?,-6.2%
CCOCCc1nnc(NC(=O)CCS(=O)(=O)c2ccccc2)s1,0.8%,i,20.6µM*,3.0%,i,?
CCc1nc2ccc(C(=O)NCc3ccc(OC)cc3)cn2c1N(C)CCC(C)C,.,?,.,.,i,.
COc1cccc(-c2cnc3c(NC=O)cc(-c4cc(OC)c(OC)c(OC)c4)cn23)c1,.,?,.,.,i,.
O=C(O)c1cccc(CN2C(=O)SC(Nc3ccccc3)C2=O)c1 (stereo not given),-6.9%,i,23.1µM*,2.4%,i,-4.0%
COc1ccc(S(=O)(=O)N2c3ccccc3OCC2c2ccccc2)cc1 (stereo not given),?,5.8µM*,5.8µM*,?,8.2µM*,3.66µM*
O=C(NCCc1ccc(Cl)cc1)c1cc(-c2ccncc2)nc2ccccc12,-12.3%,?,14.2%,7.6%,i,22.5%
CC(C)(C)OC(=O)N1CCC(c2c(C(=O)NC3CCCCC3)cnn2-c2cccc(Cl)c2)CC1,.,i,.,.,i,.
CC(=O)OCC1OC(Oc2cc(OC(C)=O)c3c(=O)cc(-c4ccc(OC(C)=O)c(OC(C)=O)c4)oc3c2)C(OC(C)=O)C(OC(C)=O)C1OC(C)=O (stereo not given),15.8µM*,.,.,25.1µM*,.,.
